Measured values from PubChem BioAssay (NCI).
The panel holds about 83,000 compounds, 20% with a hit somewhere; the sample as a whole holds those more often.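 Testing used 96-well plates and a 48-hour single-concentration exposure. Example: -40 means 40% of the starting cells died.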 Unmarked numbers belong to inactive results. Calls of active or inactive are those of the source. The calls were made as follows: active = growth percent below 10; inactive = the rest.

Assays:
Assay in all cases: NCI-60 one-dose screen, 48 h (100 = growth as untreated, 0 = no growth, -100 = all killed)
Conditions in all cases: 10 µM unless noted
[1] = tested on: DU-145 prostate
[2] = tested on: K-562 leukemia
[3] = tested on: MALME-3M melanoma
[4] = tested on: MDA-MB-231 breast
[5] = tested on: RXF 393 renal
[6] = tested on: SF-268 CNS
[7] = tested on: SF-295 CNS
[8] = tested on: SF-539 CNS
[9] = tested on: UACC-257 melanoma
[10] = tested on: M14 melanoma

SMILES | growth [1] | growth [2] | growth [3] | growth [4] | growth [5] | growth [6] | growth [7] | growth [8] | growth [9] | growth [10]
C=C1C(=O)O[C@H]2[C@H]1CC/C(COC(=O)c1cc3ccccc3s1)=C\CC[C@@]1(C)O[C@@H]21 | -80.6% (active) | 2.38% (active) | -67.2% (active) | -66.1% (active) | -88.8% (active) | -60.6% (active) | 32% | -88.4% (active) | -63.3% (active) | -81.1% (active)
CC(=O)O[C@@H]1C[C@]2(C(C)C)O[C@@]1(C)[C@@H]1CCC(C)=C1[C@@H]2OC(=O)/C=C/c1ccccc1 | 101% | 81.7% | 86.4% | 84.1% | 30.8% | 80.8% | 92.1% | 101% | 90.5% | 93.6%
CCN(CC)c1ccc(\C=N/N=C(N)/C(N)=N\N=C/c2ccc(N(CC)CC)cc2)cc1 | 110% | 99.3% | 93.9% | 112% | 109% | 105% | 98.9% | 107% | 104% | 110%
O=C(COc1ccc(-c2nc3cc(Cl)c(Cl)cc3[nH]2)cc1)N=Nc1c(O)[nH]c2ccc(Cl)cc12 | 74.6% | 5.55% (active) | 49.5% | 76.8% | 77.6% | 89.4% | 74.8% | 84.2% | 105% | 66.5%
COc1cc2ncnc(Nc3ccc(F)c(Cl)c3)c2cc1OCC(=O)N1CCN(c2ccccc2)CC1 | 62.9% | 85.2% | 96.3% | 90.5% | 81.2% | 82.6% | 93.4% | 104% | 107% | 99.4%
CCCCCCCC[C@@H]1N[C@@H](C(=O)OC)Cc2c1[nH]c1ccccc21 | 106% | 88.4% | 83% | 96.2% | 96.6% | 97.3% | 102% | 93.7% | 101% | 102%
O=C1NC(=O)C(Cc2ccc(OCc3ccc(-c4ccc(Cl)cc4Cl)cc3)cc2)S1 (stereo not given) | 78.9% | 23.5% | 49.9% | 71% | 76.1% | 51.8% | 45% | 56.2% | 55.7% | 47.5%
COc1ccc(OC)c(Nc2nnc(-c3ccc(O)c(OC)c3)o2)c1 | 51.4% | 32.3% | 79.9% | 69.4% | 52.7% | 68.8% | 100% | 49.9% | 115% | 74.6%
COc1cc(OC)c(NC(=O)c2cc3ccccc3cc2O)cc1Cl | 46.4% | 23.4% | 19.5% | 70.4% | 120% | 51.2% | 53.3% | 52.9% | 59.8% | 42.1%
Cc1ccc(NC(=O)Cn2cc(CN3CCN(c4ccnc5cc(Cl)ccc45)CC3)nn2)cc1 | 102% | 63.8% | 100% | 77.1% | 88.5% | 80.1% | 86.3% | 98.7% | 103% | 103%
N#Cc1ccc(O)c(C2=NCC(c3cccc(Oc4ccccc4)c3)O2)c1 (stereo not given) | 39.4% | 7.33% (active) | 37.3% | 24.6% | 61.8% | 23.1% | 30.9% | 23.6% | 6.96% (active) | -4.77% (active)
CC(C)=CCCC(C)c1ccc(C)c2c1OCN(CCCCCO)C2 (stereo not given) | 109% | 31.1% | 93.6% | 93.4% | 90.1% | 97.5% | 110% | 84.5% | 78.4% | 84.2%
Nc1ncnc2c1C(c1ccccc1)c1ccc3ccccc3c1O2 (stereo not given) | 99.8% | 70% | 110% | 89.1% | 104% | 84.7% | 88% | 90.7% | 79.7% | 95.8%
CCOC(=O)C1=C(N)Oc2c(sc3c(F)cccc23)C1c1ccc(O)cc1 (stereo not given) | 66.8% | 12.6% | 54.4% | 36.9% | 46.1% | 37% | 56.3% | 42.5% | 49.8% | 22.9%
CCn1cc(C(=O)NNC(=S)Nc2ccc(C)cc2)c(=O)c2ccc(C)nc21 | 108% | 99% | 103% | 93.5% | 104% | 103% | 102% | 102% | 94% | 113%
O=C1/C(=C/c2ccccc2O)CC/C1=C\c1ccccc1O | 46.1% | 7.41% (active) | 80.4% | 44.3% | 67.5% | 71.3% | 98.6% | 82.3% | 86.3% | 61.3%
CCOc1ccccc1Cn1ccnc1CCc1c(Cl)c(O)cc(O)c1C(=O)OC | 104% | 94.7% | 91.8% | 96.7% | 108% | 102% | 95.2% | 103% | 93.7% | 95.2%
O=C(/C=C(/C=C/c1ccc2[nH]ccc2c1)OB(F)F)/C=C/c1ccc2[nH]ccc2c1 | 3.56% (active) | -21.9% (active) | 31.1% | 12.2% | -57.6% (active) | 16.7% | -25.4% (active) | -7.54% (active) | 43.3% | -27.5% (active)
C#COc1cccc(Nc2c(C#N)cnc3ncc(NC(=O)CCl)cc23)c1 | 33.2% [6.25 µM] | 6.93% [6.25 µM] (active) | 76.9% [6.25 µM] | 20.9% [6.25 µM] | 54% [6.25 µM] | 6.32% [6.25 µM] (active) | 42.1% [6.25 µM] | -7.95% [6.25 µM] (active) | 47.1% [6.25 µM] | 41.2% [6.25 µM]
NC(=O)CSc1oc(-c2ccccc2)nc1S(=O)(=O)c1ccc(Br)cc1 | 85.6% | 91.7% | 59.4% | 52.7% | 46.5% | 72.6% | 80.7% | 45.7% | 84.7% | 83.5%
O=S(=O)(NCCNc1nccc(-c2c(-c3ccc(F)c(O)c3)nc3occn23)n1)c1ccc(Cl)cc1 | 90.9% | 73.8% | 2.05% (active) | 60% | 57.5% | 80.5% | 97.4% | 102% | 41.6% | 26.6%
C=C(C)[C@@H]1CC[C@]2(CO)CC[C@]3(C)[C@H](CC[C@@H]4[C@@]5(C)CC[C@H](NCO)C(C)(C)[C@@H]5CC[C@]43C)[C@@H]12 | -69.2% (active) | 0.949% (active) | -81.2% (active) | -86.2% (active) | -79.3% (active) | 59.1% | 57.4% | -95.6% (active) | -51.6% (active) | -62.2% (active)
C=CCn1c(C)nc2ccc(Nc3nc(Nc4ccc5nc(C)n(CC=C)c5c4)c4ccccc4n3)cc21 | -67.6% (active) | -43.5% (active) | -78.9% (active) | -78.8% (active) | -80.7% (active) | -32.4% (active) | -67.5% (active) | -93.8% (active) | -87.6% (active) | -88.4% (active)
O=C(N(c1ccccc1)c1ccccc1)n1cc(I)c2nc(Cl)nc(Cl)c21 | 43.3% | 20.8% | 73.4% | 67.6% | 40.1% | 34.3% | 48.2% | 56.8% | 53.7% | 57.4%
COC(=O)CC[C@@H]1O[C@@H](c2cccc(C(F)(F)F)c2)[C@@H](O)[C@H]1O | 103% | 112% | 99.1% | 108% | 95.3% | 101% | 104% | 97.2% | 106% | 102%
COc1ccc(-c2ccc(=O)oc2-c2cc(OC)c(OC)c(OC)c2)cc1O | -53.4% (active) | -25.7% (active) | 54.1% | 15.9% | 3.35% (active) | 5.78% (active) | -21.7% (active) | -19.2% (active) | 25.1% | -32.6% (active)
